The results in this text go back to ChEMBL document CHEMBL1157539, “Thousands of chemical starting points for antimalarial lead identification” (Nature, 2010).

Molecules are shown by their SMILES.

The test has as its system Plasmodium falciparum. Briefly: GSK_TCMDC: Inhibition of Plasmodium falciparum 3D7 in whole red blood cells, using parasite LDH activity as an index of growth. Test compounds present at 2uM. Format: functional.
By Inhibition is commonly meant the change of the read-out against control, counted positive when it falls. The molecule `Cc1cccc2[nH]c(-c3cc(-c4cn[nH]c4)cnc3N)nc12` had an Inhibition of 100%.

`FC(F)(F)c1ccc2[nH]c(-c3ccc(-c4ccc(CN5CCN(c6ccncc6)CC5)cc4)s3)nc2c1.O=C(O)C(F)(F)F` gave an Inhibition of 100%.

`CN1CCN(Cc2cc3cc(NC(=O)/C=C/c4cccc(Cl)c4)ccc3s2)CC1.Cl`: the Inhibition worked out at 100%.

In turn, `S=C(NCCN1CCOCC1)Nc1ccccc1` showed an Inhibition of 94%.

As to `c1cncc(-c2cc(N3CCCCC3)nc(-c3ccncc3)n2)c1`, the Inhibition is listed as 99%.

The molecule `O=C(NCCSCc1c(F)cccc1Cl)c1cnc2c(c1)nc(-c1c[nH]c(-c3ccccc3)n1)n2CCc1c[nH]cn1` gave an Inhibition of 93%.

`Cc1cccc2nc(-c3ccc(-c4cccc(CNCCCNS(C)(=O)=O)c4)s3)[nH]c12.O=C(O)C(F)(F)F` registered an Inhibition of 99%.

`COc1ccc2nc(N3CCN(C(=O)OC(C)(C)C)CC3)nc(NCCCc3ccccc3)c2c1` yielded an Inhibition of 100%.

Molecule `CC(Cc1ccc(CNC(=O)c2ccc(CC(C)NCCc3cccc(Cl)c3)cc2)cc1)NCCc1cccc(Cl)c1` (stereo not given) gave an Inhibition of 99%.

Regarding `O=C(Nc1cccc(C(F)(F)F)c1)NC1CCN(c2ccnc3ccccc23)C1.O=C(O)C(F)(F)F` (stereo not given), the Inhibition is 100%.

`COc1ccc(-c2ccc(Nc3cccc(S(=O)(=O)CCN4CCC(CCN(C)C)CC4)c3)nc2)cn1`: the Inhibition is recorded as 100%.

`COc1cc(O)c2c(=O)c(OC)c(-c3cccc(Cl)c3OC3O[C@H](CO)[C@@H](O)[C@H](O)[C@H]3O)oc2c1OC` (stereo not given in full) had an Inhibition of 100%.

`O=C(/C=C/c1ccc(C(F)(F)F)cc1)NCCCCCN1CCN(C(=O)Nc2ccc(Cl)cc2)CC1` had an Inhibition of 88%.

`Cc1cc(NCCc2ccccc2)nc(NC(=N)Nc2cccc(Cl)c2)n1`: the Inhibition came out at 100%.

The molecule `O=C(Nc1ccc(OC2CCN(Cc3ccc(F)cc3)C2)cc1)c1cccs1.O=C(O)C(F)(F)F` (stereo not given) came in with an Inhibition of 94%.

In turn, `Cc1ccccc1C1CCN(C2CCC(NC(=O)c3cncc(-c4ccccc4)c3)CC2)CC1` (stereo not given) yielded an Inhibition of 100%.

Turning to `CC(C)Cn1c2ccccc2c2nc3nc(N)nc(N)c3nc21`, the Inhibition was determined as 93%.

For the molecule `COc1ccc(-c2ccc(CNC(=O)c3ccc(Cl)cc3)c(F)c2)cc1CN1CCCN(C)CC1.O=C(O)C(F)(F)F`, the Inhibition is recorded as 99%.

Molecule `Cl.c1ccc(Oc2ccc(Nc3ccnc(Nc4ccc(OCCN5CCCCC5)cc4)n3)cc2)cc1` returned an Inhibition of 97%.

`CN1CCN(c2ccc(-c3cc(-c4ccncc4)c(-c4ccc(Cl)c(O)c4)o3)cc2)CC1.Cl`: the Inhibition is reported as 100%.

Turning to `Clc1ccc(-c2cc(-c3csc(NCCN4CCCCC4)n3)on2)cc1`, the Inhibition stood at 91%.

Turning to `CCN(CC)CCCNc1c2ccccc2nc2ccccc12.Cl`, the Inhibition was determined as 100%.

The molecule `COc1ccc2nc(-c3ccc(C(=O)NCCCN4CCN(c5cc(Cl)ccc5OC)CC4)cc3OC)[nH]c2c1` registered an Inhibition of 100%.

In turn, `O=C(c1cccc(-c2noc(C(F)(F)F)n2)c1)N1CCN(c2nsc3ccccc23)CC1` returned an Inhibition of 90%.

Turning to `O=C(CSc1nc(-c2ccccc2Cl)ns1)Nc1ccc2c(c1)OCO2`, the Inhibition came to 93%.

`COc1cc2nccc(Nc3cccc(Oc4ccccc4)c3)c2cc1OC.Cl` registered an Inhibition of 100%.

As for `CCN(CC)c1cc(C)c2cc(NC(=O)c3cc(=O)c4ccccc4o3)ccc2n1`, the Inhibition was determined as 97%.

As to `O=C(Nc1ccc(Oc2ccccc2)cc1)N(Cc1ccc(-c2ccc(CN3CCNCC3)cc2)cc1)C1CCN(Cc2ccccc2)CC1.O=C(O)C(F)(F)F`, the Inhibition was found to be 100%.

With `CC(=O)Oc1c(C2CCN(CCCCNC(=O)c3ccc(NC(=O)c4ccc(Cl)cc4)cc3)CC2)ccc2ccccc12`, the Inhibition is listed as 100%.

Turning to `O=C(Nc1ccc(-c2nc3ccccc3[nH]2)cc1)c1ccc(-c2cccc([N+](=O)[O-])c2)o1`, the Inhibition is 100%.

`CCOc1ccc(NC(C)=O)c(O)c1` displayed an Inhibition of 96%.

As for `CC(=O)Nc1ccc(Cl)c(Cl)c1`, the Inhibition was determined as 95%.

Take `CN(C)CCOc1cc(NC(=O)Nc2cccc([N+](=O)[O-])c2)ccc1I`: the Inhibition turned out to be 100%.

Molecule `COc1cccc(Nc2nc(C)cc(NCc3ccc(-c4c(C)noc4C)cc3)n2)c1` gave an Inhibition of 98%.

In the case of `O=C(O)C(F)(F)F.O=S(=O)(NCCN1CCCC1)c1cccc(-c2cccc(CNCc3ccc(F)cc3)c2)c1`, the Inhibition is on record as 99%.

`COc1ccc(CNCCCCCCCNCc2ccc(Cl)c(Cl)c2)cc1Cl` showed an Inhibition of 90%.

In turn, `Br.Cc1cccc(OCCCCON2C(=N)N=C(N)NC2(C)C)c1C` gave an Inhibition of 97%.

Take `C[C@@H](Oc1cc(-n2cnc3ccc(NC(=O)CCN4CCCCC4)cc32)sc1C(N)=O)c1ccccc1Cl`: the Inhibition was determined as 100%.

The molecule `CCN(C(=O)CSc1cc(C)c2cc(C)cc(C)c2n1)C1CCS(=O)(=O)C1` (stereo not given) returned an Inhibition of 97%.

In turn, `CC(=O)Nc1ncc(C(=O)Nc2cccc(-c3cccc(-c4nc5cccc(C)c5[nH]4)c3)c2)s1` registered an Inhibition of 94%.
